Values joined by “and” are separate entries in the source; they are usually repeats but may differ in a detail not shown here. Equal entries are not always repeated. Results filed as inconclusive are left out. Active and inactive are the calls of the source. Unless noted, calls come from the whole dose curve; as a rule, active = well fitted curve in the direction sought with a large enough effect; inconclusive = small, poorly fitted or top-dose-only effect, or another doubt; inactive = no such curve, though single readings can be large; an effect the other way counts as inactive or inconclusive.
How the values were obtained:
[1] = qHTS for compounds that reverse cellular toxicity of Amyloid beta (A-beta) peptide in yeast: LOPAC Validation Assay (AID 720559);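 note: plate controls were DMSO for no effect and equimolar ferric chloride plus clioquinol rescue for full effect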
Outline: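 Yeast expressing toxic A-beta grown with pinned compounds at 30 C for 48 hr. Growth measured as absorbance at 600 nm; data normalized to DMSO and to an equimolar FeCl3/clioquinol mixture as positive control.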

[2] = qHTS for Activators of Parkin Expression: LOPAC Validation Assay (NLuc Reporter) (AID 720572)
Outline: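 Compound effects on Parkin promoter activity were measured as NanoLuc luminescence after 24 h at 37 C. The neuronal reporter line also carried FLuc, which was read first. LOPAC compounds were tested at 7 concentrations, with normalization to DMSO (0%) and positive control (100%).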

[3] = qHTS for Activators of Parkin Expression: LOPAC Validation Assay (FLuc Reporter) (AID 720573)
Outline: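 Neuronal cell line stably expressing FLuc/NLuc coincidence reporter under the Parkin promoter, 1,500 cells/well, dosed 24 h after seeding in 7-point series for 24 h at 37 C. FLuc luminescence read; normalized to DMSO and positive control (100%).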

[4] = target: T1, Hexokinase-4 (Homo sapiens) + Glucokinase regulatory protein (Homo sapiens) (UniProt P35557+Q14397); test: qHTS assay for inhibitors of recombinant human GCK-GKRP interaction: Diaphorase-coupled assay (AID 743205)
T1 sequence (P35557 whole entry, looked up): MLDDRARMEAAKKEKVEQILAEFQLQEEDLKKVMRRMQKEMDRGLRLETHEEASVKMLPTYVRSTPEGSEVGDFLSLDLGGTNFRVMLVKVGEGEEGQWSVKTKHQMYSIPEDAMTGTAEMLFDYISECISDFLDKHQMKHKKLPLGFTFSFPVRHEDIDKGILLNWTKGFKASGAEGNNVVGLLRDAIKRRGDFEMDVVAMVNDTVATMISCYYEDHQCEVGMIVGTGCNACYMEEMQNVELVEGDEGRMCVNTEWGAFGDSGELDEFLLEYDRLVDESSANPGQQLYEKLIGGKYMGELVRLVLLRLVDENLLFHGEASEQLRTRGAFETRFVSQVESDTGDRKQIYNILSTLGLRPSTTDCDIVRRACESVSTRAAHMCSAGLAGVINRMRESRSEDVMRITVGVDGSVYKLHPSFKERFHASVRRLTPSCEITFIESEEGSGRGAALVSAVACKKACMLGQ
T1 sequence (Q14397 whole entry, looked up): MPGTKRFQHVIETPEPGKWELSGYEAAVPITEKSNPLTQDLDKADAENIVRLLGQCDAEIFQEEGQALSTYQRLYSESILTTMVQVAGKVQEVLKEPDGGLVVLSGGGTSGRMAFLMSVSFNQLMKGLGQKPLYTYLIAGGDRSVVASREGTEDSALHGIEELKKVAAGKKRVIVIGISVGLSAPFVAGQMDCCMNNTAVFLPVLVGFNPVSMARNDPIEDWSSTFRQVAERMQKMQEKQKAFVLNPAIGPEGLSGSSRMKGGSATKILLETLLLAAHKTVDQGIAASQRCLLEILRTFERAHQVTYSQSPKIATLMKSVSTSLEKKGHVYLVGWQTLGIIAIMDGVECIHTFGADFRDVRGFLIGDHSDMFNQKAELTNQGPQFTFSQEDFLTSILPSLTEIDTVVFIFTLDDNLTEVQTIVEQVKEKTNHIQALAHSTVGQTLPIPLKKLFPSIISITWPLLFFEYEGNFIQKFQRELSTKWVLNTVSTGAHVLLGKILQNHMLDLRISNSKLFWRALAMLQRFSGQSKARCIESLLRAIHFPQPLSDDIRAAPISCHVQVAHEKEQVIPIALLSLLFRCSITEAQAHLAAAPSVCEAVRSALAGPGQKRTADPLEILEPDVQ
Outline: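 Compounds pre-incubated 20 min with substrate, then 10 nM GST-GCK with 10 nM FLAG-GKRP added. GCK activity coupled via G6PDH and diaphorase to resorufin (5 mM glucose, 0.4 mM ATP, 0.15 mM NADP+, pH 7.6), read kinetically over 30 minutes at Ex 525/Em 590 nm.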

[5] = target: T1, Hexokinase-4 (Homo sapiens) + Glucokinase regulatory protein (Homo sapiens); test: qHTS assay for inhibitors of recombinant human GCK-GKRP interaction: ADP-Glo assay (AID 743206);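 note: plate controls were DMSO plus enzyme for no effect and no enzyme for full effect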
Outline: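 Pin-transferred compounds meet a 15 nM GST-GCK/15 nM FLAG-GKRP/2 uM S6P mix (dispense concentrations). ATP is then added to 0.4 mM final with 5 mM glucose, and the reaction runs 60 min at room temperature. ADP is quantified luminescently.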

[6] = target: T1, Hexokinase-4 (Homo sapiens) + Glucokinase regulatory protein (Homo sapiens); test: qHTS assay for inhibitors of recombinant human GCK-GKRP interaction: HTRF assay (AID 743207);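 note: 0% = DMSO with GCK present and -100% = DMSO wells lacking GCK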
Outline: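 HTRF binding of 5 nM GST-GCK and 5 nM FLAG-GKRP with 2 uM S6P in pH 7.1 Hepes buffer (MgCl2, KCl, DTT, Tween 20, BSA). Anti-FLAG XL665 and anti-GST donor added, 60 min at room temperature; 665/615 nm read, normalized to with- and without-GCK controls.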

[7] = qHTS Assay for Identifying Gametocytocidal Compounds (AID 743244); note: potency is the fitted concentration of half-maximal effect;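 for max response: % is set by controls: 0 for no effect and ±100 for the full control effect; actives lower the fluorescent signal which means gametocytes are killed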; settings: P. falciparum 3D7 stage III-V gametocytes, alamarBlue, 72 h; max response: hits give low values
Outline: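 Viability read-out was resazurin reduction (alamarBlue, 24 h) measured at Ex 525/Em 598 nm. Beforehand, late-stage (III-V) 3D7 P. falciparum gametocytes at 20,000 cells/well were incubated with compound 72 h at 37C under 5% CO2.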

[8] = qHTS assay for small molecule agonists of the antioxidant response element (ARE) signaling pathway measured by Nrf2-dependant transcriptional activity (AID 720636; active = well fitted curve in the direction sought with a large enough effect in the repeat runs; an effect the other way counts as inactive or inconclusive;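 note: HepG2 cells with an ARE-driven luciferase reporter; % of control where 0% means no effect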)
Outline: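 Attachment 6 hr at 37 C, then compound versus DMSO vehicle for 16 hr in ARE-luc HepG2 cells (1% dialyzed FBS); luminescence recorded 30 min after ONE-Glo addition at room temperature.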

[9] = qHTS assay for small molecule antagonists of the retinoid-related orphan receptor gamma (ROR-gamma) signaling pathway - cell viability counter screen (AID 720652; active = well fitted curve in the direction sought with a large enough effect in the repeat runs; an effect the other way counts as inactive or inconclusive;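 note: CHO reporter cells with doxycycline-induced ROR-gamma expression; series mostly up to about 92 µM; compound exposure lasted 16 hr before ATP read; % is set by controls: 0 for no effect and ±100 for the full control effect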)
Outline: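 Steps: seed CHO cells bearing TET-inducible ROR and ROR response element-luciferase; rest 5 hr at 37 C; add compound, then doxycycline; incubate 16 hr; add CellTiter-Glo and read luminescence as ATP-based viability.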

[10] = qHTS assay for small molecule agonists of the antioxidant response element (ARE) signaling pathway measured by Nrf2-dependant transcriptional activity - cell viability counter screen (AID 720653; active = well fitted curve in the direction sought with a large enough effect in the repeat runs; an effect the other way counts as inactive or inconclusive; note: potency is the fitted concentration of half-maximal effect; for max response: % is set by controls: 0 for no effect and ±100 for the full control effect); settings: ARE-bla HepG2 viability, CellTiter-Glo ATP luminescence, 16 h; max response: hits give low values
Outline: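 Cytotoxicity counter screen: intracellular ATP quantified by CellTiter-Glo luminescence in the same ARE-bla HepG2 plates, after 16 h compound exposure and a 2 h beta-lactamase substrate step.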

[11] = qHTS assay for cell viability of HEK293 cells (AID 743288); settings: ATP luminescence (CellTiter-Glo), 18 h, hits give low values; note: % is set by controls: 0 for no effect and ±100 for the full control effect; nearly all actives have a fitted effect of over 50% in size
Outline: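 Steps: plate 2,000 parental HEK293 cells per well; incubate ≥5 h, 37 C; add compounds in DMSO; incubate 18 h, 37 C; add CellTiter-Glo; wait 30 min at room temperature; read luminescence.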

[12] = qHTS assay for cell viability of the p53RE-bla HCT-116 cell line (AID 743292); note: % is set by controls: 0 for no effect and ±100 for the full control effect; nearly all actives have a fitted effect of over 55% in size
Outline: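 Compound-exposed HCT-116 (p53RE-bla) cells, 4,000 per well, were kept 16 h at 37 C following a 5 h preincubation. Cell number was estimated from total ATP by CellTiter-Glo luminescence read after 30 min at room temperature.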

[13] = target: Tyrosine-protein kinase Yes (Homo sapiens) (UniProt P07947); test: qHTS for small molecule inhibitors of Yes1 kinase: Primary Screen (AID 686947); note: potency is the fitted concentration of half-maximal effect; nearly all actives have a fitted effect of over 60% in size
Sequence of Tyrosine-protein kinase Yes (Homo sapiens) (P07947 whole entry, looked up): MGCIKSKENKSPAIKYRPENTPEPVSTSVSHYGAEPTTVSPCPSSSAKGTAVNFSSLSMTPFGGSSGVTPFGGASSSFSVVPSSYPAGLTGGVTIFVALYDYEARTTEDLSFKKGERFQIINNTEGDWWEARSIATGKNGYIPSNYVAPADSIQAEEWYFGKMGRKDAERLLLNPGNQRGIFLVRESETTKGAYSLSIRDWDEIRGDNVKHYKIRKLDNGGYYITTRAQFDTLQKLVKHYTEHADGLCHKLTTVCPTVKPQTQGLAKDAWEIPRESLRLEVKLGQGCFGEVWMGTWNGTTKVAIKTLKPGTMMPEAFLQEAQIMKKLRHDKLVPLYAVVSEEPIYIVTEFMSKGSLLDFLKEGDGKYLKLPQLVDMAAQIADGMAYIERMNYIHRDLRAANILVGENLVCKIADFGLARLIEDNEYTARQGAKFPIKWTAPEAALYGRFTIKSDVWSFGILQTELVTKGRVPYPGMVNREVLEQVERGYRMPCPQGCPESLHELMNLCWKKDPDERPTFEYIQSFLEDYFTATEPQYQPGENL
Outline: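 ADP-Glo luminescence reports ADP formed by 4 nM Yes1 phosphorylating poly(E4Y) (0.3 mg/mL) with 0.1 mM ATP for 60 min at room temperature, following 20 min compound preincubation; normalised between DMSO wells with and without enzyme.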

[14] = qHTS for small molecule inhibitors of Yes1 kinase: Counter Assay (AID 686950);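 note: no kinase present so only ADP-Glo detection of a fixed ADP amount is tested; luminescence from ADP-Glo reporting ADP in a fixed ATP and ADP mixture; series mostly up to about 77 µM; 0% = DMSO wells with ATP plus ADP and -100% = ATP-only wells without ADP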
Outline: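 ADP-Glo luminescence read after a 60 min room-temperature incubation of compound with an ATP/ADP mix (0.08 mM/0.02 mM) and no kinase, following a 20 min compound preincubation. Signal scaled between ATP+ADP (max) and 0.1 mM ATP-only (min) wells; Tris pH 7.5, Mg2+, DTT.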

O=[N+]([O-])c1ccc(-c2nc(-c3ccc(F)cc3)c(-c3ccncc3)[nH]2)cc1
inactive: outcome [1] | outcome [2] | outcome [3] | outcome [4] | outcome [5] | outcome [6] | max response [7] -10.7%

CC(C)N(CCC(=O)c1ccc2ccccc2c1)Cc1ccccc1
inactive: outcome [1] | outcome [2] | outcome [3] | outcome [4] | outcome [5] | outcome [6]

Cc1cc(C(C)(C)C)c(O)c(C(C)(C)C)c1
inactive: outcome [8] | outcome [9] | max response [10] -5.59% and 4.89% | max response [11] -0.0848% and 0.626% | Potency [12]

O=C1NC(=O)/C(=C/c2ccc3c(c2)OC(F)(F)O3)S1
inactive: outcome [1] | outcome [2] | outcome [4] | outcome [5] | outcome [6]

COC(=O)C1=CO[C@@H](O)[C@@H]2C(CO)=CC[C@H]12
inactive: outcome [1] | outcome [2] | outcome [3] | outcome [4] | outcome [5] | outcome [6] | max response [7] 18%

Nc1ncnc2n[nH]c(Nc3ccc(F)cc3)c12
inactive: outcome [1] | outcome [2] | outcome [3] | outcome [4] | outcome [5] | outcome [6] | max response [7] 6.51%

COc1cccc2c1[C@@H]1CN(CCCCn3c(=O)[nH]c4c(sc5ncc(-c6ccccc6)nc54)c3=O)C[C@@H]1CO2
inactive: outcome [1] | outcome [2] | outcome [3] | outcome [4] | outcome [5] | outcome [6] | max response [7] 22.3%

NC(N)=NCCCCN=C(N)N
inactive: outcome [1] | outcome [2] | outcome [3] | outcome [4] | outcome [5] | outcome [6] | max response [7] 2.24% and 15.3%

O=C(Oc1ccccc1)c1ccccc1O
inactive: outcome [8] | outcome [9] | max response [10] -7.62% and 5.57% | max response [7] 7.75% | max response [11] 1.49% and 4.97% | Potency [12]

C1=CC2C3C=CC(C3)C2C1 (stereo unspecified)
inactive: outcome [8] | outcome [9] | max response [10] -2.11% | max response [7] -11.9% | max response [11] -14.2% | Potency [12]

O=C(c1ccccc1)c1ccccc1
inactive: outcome [8] | outcome [9] | max response [10] 6.09% and -10.7% | max response [11] -5.39% and 4.23% | Potency [12]

Cc1nn(-c2ccccc2)c(C)c1/C=N/N1CCN(Cc2ccccc2)CC1
inactive: outcome [1] | outcome [2] | outcome [3] | outcome [4] | outcome [5] | outcome [6] | max response [7] 1.48%

Clc1ccc2c(c1)N=C(N1CCNCC1)c1ccccc1N2
inactive: outcome [1] | outcome [2] | outcome [3] | outcome [4] | outcome [5] | outcome [6]

Cn1cnc2c(NCc3ccccc3)nc(NCCO)nc21
inactive: outcome [1] | outcome [2] | outcome [3] | outcome [4] | outcome [5] | outcome [6] | max response [7] 11.6%

CC(C)C(C)(C)C(C)(C)C(C)(C)S
inactive: outcome [8] | outcome [9] | max response [10] -4.36% and 4.23% | max response [7] 40.1% | max response [11] 6.58% and -3.43% | Potency [12]

C[N+](C)(C)CCO
inactive: outcome [1] | outcome [2] | outcome [3] | outcome [4] | outcome [5] | outcome [6] | max response [7] 1.6% and 15%

CCCCC(CC)COC(=O)c1ccccc1C(=O)O (stereo unspecified)
inactive: outcome [8] | outcome [9] | max response [10] 4.74% and -13.7% | max response [7] -17.7% | max response [11] -6.66% and 0.856% | Potency [12]

Nc1c2ccccc2nc2ccccc12
active: Potency [10] 31.6 µM | Potency [7] 10 µM
inactive: outcome [8] | outcome [9] | Potency [12]

CN(C)c1cc2c(Nc3ccc4c(cnn4Cc4ccccc4)c3)ncnc2cn1
inactive: outcome [14] | outcome [1] | outcome [4] | outcome [5] | outcome [6]
active: Potency [13] 0.207 µM

O=C1NC(c2cccc([N+](=O)[O-])c2)=CCN1c1ccccc1O
inactive: outcome [1] | outcome [2] | outcome [3] | outcome [4] | outcome [5] | outcome [6] | max response [7] 21.2%

CC(C)(c1ccc(O)cc1)c1ccc(O)cc1
inactive: outcome [8] | outcome [9] | max response [10] -12.4% and -0.346% and -0.0074% | max response [7] -6.17% | max response [11] 0.899% and -7.06% and -9.11% | Potency [12]

Source: PubChem BioAssay (NCATS)
